# Source: PubChem
# Abeta yeast res: qHTS for compounds that reverse cellular toxicity of Amyloid beta (A-beta) peptide in yeast: Primary Screen. yeast expressing A-beta42, growth rescue, OD600, 48 h; response scale: 0% DMSO, 100% iron-clioquinol control. Potency, µM (series often up to 46.1 µM), hits mostly activators. 410,000 tested, 0.063% active. AID 1347071, 2019; also: nearly all actives have a fitted effect of over 55% in size
#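 Growth rescue measured by 600 nm absorbance after 48 h yeast culture at 30 C with compound. Values normalized between DMSO and an equimolar ferric chloride plus clioquinol control.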
# GRP78 ERSR act: qHTS for Inducers of the Endoplasmic Reticulum Stress Response (ERSR) in Human Glioma: qHTS | U87-MG GRP78 promoter luciferase reporter, 16 h | Potency, µM, most hits filed as activators | 420,000 tested, 0.02% active; also: series mostly up to about 76 µM; nearly all actives have a fitted effect of over 35% in size
#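 Stably transfected U87-MG human glioma cells carrying a GRP78-based luminescent sensor were seeded at 1000 cells/well, pin-dosed with compounds and incubated 16 h. Luciferase reagent was then added, and end-point luminescence was read after 10 min at room temperature.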
# aSyn yeast inh: qHTS of alpha-syn Inhibitors | Yeast expressing alpha-synuclein, growth rescue, BacTiter-Glo, 24 h | Potency, µM (highest dose often 46.1 µM), usual class: activators | 370,000 tested, 0.14% active; also: nearly all actives have a fitted effect of over 65% in size
#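 Screening used galactose-induced yeast with toxic alpha-synuclein levels, exposed to compound for 24 hr at 30 deg C. Cell growth, read with BacTiter-Glo luminescence, gave the measured signal.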
# TDP43 rescue: qHTS of TDP-43 Inhibitors; TDP-43 expressing yeast growth rescue, BacTiter-Glo, 24 h; Potency, µM (highest dose often 46.1 µM), usual class: activators; 410,000 tested, 1.8% active; AID 652104, 2013; also: nearly all actives have a fitted effect of over 50% in size
#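 Galactose-induced TDP-43 yeast, OD600=0.02, compound pinned; 24 hr, 30 deg C; BacTiter-Glo luminescence for growth. Inhibitors of TDP-43 toxicity read as activators.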
# A-T KAP1 phos: qHTS Assay for Identifying a Potential Treatment of Ataxia-Telangiectasia; AID 485349, 2010; 320,000 tested, 0.19% active; F2112 A-T fibroblasts, KAP-1 phosphorylation AlphaLISA; neocarzinostatin DNA damage 30 min before lysis; Potency, µM (doses to about 57.5 µM), most hits filed as activators; also: nearly all actives have a fitted effect of over 45% in size
#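 hTERT-immortalized A-T patient fibroblasts (F2112), 500 cells/well in OPTI-MEM, 1% FBS, got compounds for 60 min, then NCS for 30 min at 37C. Lysates were then assayed for phospho-KAP-1 by AlphaLISA (anti-pKAP1 donor, anti-KAP1 acceptor beads), 6 hr at 25C.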
# Mito fusion act: qHTS Assay for Small Molecule Inhibitors of Mitochondrial Division or Activators of Mitochondrial Fusion; S. cerevisiae fusion-defective mutant growth rescue, CellTiterGlo 48 h; Potency, µM (highest dose often 46.1 µM), actives largely listed as activators; 320,000 tested, 0.23% active; AID 485298, 2010; also: nearly all actives have a fitted effect of over 45% in size
#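 Temperature-sensitive fusion-defective S. cerevisiae (e.g. fzo1-1, mgm1-5) were grown with compound in YPEG medium (3% ethanol, 3% glycerol) for 48 hours at 37C. Growth rescue was measured as viability by CellTiterGlo luminescence after 10 minutes at ambient.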
# Hits are given with their value; - = inactive; ? = inconclusive; . = no result shown; ! = a repeat was not active; [ ] = another dose, or the depositor's remark. Shown are actives, neighbours in structure and some others; about 2.1% of the full set was active somewhere. Calls follow the shape of the dose curve; as a rule, active = well fitted curve in the direction sought with a large enough effect; inconclusive = small, poorly fitted or top-dose-only effect, or another doubt; inactive = no such curve, though single readings can be large; an effect the other way counts as inactive or inconclusive.
SMILES,Abeta yeast res,GRP78 ERSR act,aSyn yeast inh,TDP43 rescue,A-T KAP1 phos,Mito fusion act
O=C(c1cccs1)N1CCc2c([nH]c3ccccc23)C1c1ccccn1 (stereo unspecified),-,-,-,?,-,-
CCN(c1ccccc1)S(=O)(=O)c1cc(-c2onc(C)c2C)ccc1OC,-,-,.,-,.,.
O=C(Oc1ccc(O)cc1)C12CC3CC(CC(C3)C1)C2,-,-,-,14µM,-,?
O=C(CCCn1c(=O)c2cccn2c2cccnc21)NCCc1ccc(Cl)cc1,-,-,-,22µM!,-,-
Cc1ccc(C2=CC(=O)C[C@H](c3ccc(Cl)cc3)C2)cc1,-,-,-,16µM,-,?
CN(C)c1ccc(/C=C/c2cc3ccccc3c[n+]2C)cc1,.,-,.,.,.,.
CC(NCCN(C)C)C1CCC2C3CCc4cc(O)ccc4C3CCC12C (stereo unspecified),-,-,-,0.32µM,.,.
Cc1cc(C)c(S(=O)(=O)NCCc2cc3c(C)ccc(C)c3[nH]c2=O)c(C)c1,-,-,.,-,.,.
OC(c1ccccc1)c1nc(-c2ccc(Cl)cc2)cs1 (stereo unspecified),-,-,?,35µM,.,.
COc1ccc(C(C#N)=Cc2cccc(OC)c2OC)cc1,-,-,-,17.8µM,.,.
Cc1oc2c(C)c3oc(=O)c(CCC(=O)N4CCCCC4)c(C)c3cc2c1C,-,-,.,-,.,.
C=C(C)C(=O)Nc1cccc(C2=NOC3(C2)C[C@@H](C(N)=O)N(C(=O)c2ccc(Cl)cc2)C3)c1 (stereo partly specified),-,-,-,-,-,-
COc1ccc2c(c1)CC/C2=N\OC(=O)c1ccccc1OC,-,-,-,?,-,35µM
O=c1cc(-c2ccc(Cl)cc2)[nH]c2ccccc12,-,-,-,-,-,-
Fc1ccc(-c2csc(-c3ccncc3)n2)cc1,-,-,-,12.6µM,-,-
CSCCC(=O)Nc1nc(-c2ccccn2)cs1,-,-,-,-,-,-
O=C(NCCN1C(=O)S/C(=C\c2cccc(Cl)c2Cl)C1=O)C1=COCCO1,-,-,-,3.98µM,?,-
Nc1ccc(N2CCN(c3cccc(Cl)c3)CC2)cc1,-,-,-,?,-,4µM
CO[C@@]1(NC(=O)CSC[C@@H](N)C(=O)O)C(=O)N2C(C(=O)O)=C(CSc3nnnn3C)CS[C@@H]21,.,-,.,.,.,.
O=[N+]([O-])c1cccc(-c2nc(-c3cccs3)c(-c3cccs3)[nH]2)c1,?,-,-,-,-,-
CC(=O)N1N=C(c2cccc(Cl)c2)OC1c1cccc([N+](=O)[O-])c1 (stereo unspecified),-,-,-,16µM,-,-
CC(=O)Nc1ccc(-c2ccnc3c2CC(C)(C(=O)Nc2ccc(Cl)c(C(F)(F)F)c2)O3)cc1 (stereo unspecified),-,-,-,35µM,.,.
Cn1c(OCC2CCCO2)nc2cc(-c3ccccc3)sc2c1=O (stereo unspecified),-,-,-,35.5µM,.,.
CCN1C(=O)[C@H]2[C@@H](c3ccc(-c4ccccc4)cc3)N3CCC[C@@]3(C(=O)OC)[C@H]2C1=O,?,-,-,35µM,-,?
N#Cc1c(NC(=O)CSc2nnnn2C2CCCCC2)sc2c1CCCC2,-,-,-,-,-,-
COc1ccc(OC)c(NC(=O)C(C)n2c(=O)c(-c3ccccc3NC(C)=O)nc3ccccc32)c1 (stereo unspecified),-,-,.,-,.,.
COc1cc(OC)c(CN2CCOc3ccc(CN4CCC(O)CC4)cc3C2)c(OC)c1,.,-,.,.,.,.
COc1ccc(Nc2nc3ccc(Cl)cc3n3nnnc23)cc1OC,-,-,.,-,.,.
CC(=O)c1ccc(Sc2nnnn2-c2ccccc2)c([N+](=O)[O-])c1,-,-,-,20µM,-,-
O=[N+]([O-])c1ccc(-c2nc(NCc3ccccc3)c3ccccc3n2)cc1,-,-,-,-,-,-
